High-throughput results (PubChem)
Sampled rows, rich in hits. Any-hit rate of the full collection: about 9%.
HPGD inh: blocks human HPGD enzyme activity; 4.3% of 150,000 active; Potency, µM, inactives show at the top dose activity change, negative = inhibition, usual class: inhibitors; P15428; purified HPGD, NADH fluorescence kinetic, PGE2 substrate; active means well fitted inhibition curve with a large enough effect, not every such curve was filed as active; inconclusive means small, poorly fitted or top-dose-only effect, or another doubt; inactive means no such curve, though single readings can be large or run the other way; further: on the % scale 0 is the no-effect control and ±100 the full control effect
Target sequence (P15428 whole entry, looked up): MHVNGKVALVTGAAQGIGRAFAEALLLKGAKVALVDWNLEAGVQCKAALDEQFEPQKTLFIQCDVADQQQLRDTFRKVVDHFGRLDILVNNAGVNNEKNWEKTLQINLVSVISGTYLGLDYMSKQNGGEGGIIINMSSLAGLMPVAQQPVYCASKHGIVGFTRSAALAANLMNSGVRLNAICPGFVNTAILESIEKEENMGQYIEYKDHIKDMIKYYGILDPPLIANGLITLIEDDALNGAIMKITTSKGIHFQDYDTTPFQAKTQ
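20 nM HPGD preincubated 15 min at room temperature with compound in 50 mM Tris-HCl pH 8, 0.01% Tween 20. Started with 1 mM NAD+ and 30 uM prostaglandin E2; NADH fluorescence (360/450 nm) read 5 times over 30-s intervals, last minus first.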
Lamin A splicing: modulators of lamin A splicing; Potency, µM (titrated, usually from 46.1 µM), for inactives: at the highest dose ratio change, negative = inhibition, most hits filed as inhibitors; AID 1487; HeLa LMNA splicing GFP/RFP minigene ratio, 48 h; 0.01% of 200,000 active; active means well fitted inhibition curve with a large enough effect in the signal ratio, with a control signal flat, not every such curve was filed as active; inconclusive means small, poorly fitted or top-dose-only effect, or effect the other way, or a change in a side signal; the % refers to the signal ratio; further: on the % scale 0 is the no-effect control and ±100 the full control effect
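Read-out is the ratio of GFP to DsRed2 object intensity, acquired by 488 nm laser-scanning cytometry on HeLa lamin A-EGFP minigene reporter cells. Compound incubation 48 hrs at 37 °C in Opti-MEM with 2% FBS; DMSO 0.5% final.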
Luc counter: Kinase-Glo luciferase inhibition (counter-screen). Potency, µM (series often up to 38.3 µM), for inactives: at the highest dose activity change, negative = inhibition, hits mostly inhibitors. 0.28% of 200,000 active. Kinase-Glo luciferase, ATP luminescence, 8 min. Q27757; further: on the % scale 0 is the no-effect control and ±100 the full control effect; nearly all actives have a fitted effect of over 60% in size
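Recombinant Kinase-Glo luciferase, 10 uM ATP (linear range), luciferin; imidazole pH 7.2 / KCl / MgCl2 / Tween / BSA buffer; 8 min RT; luminescence.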
HTT cytoprotect: protects HTT-Q103 PC12 cells, measured by ATP; Potency, µM (series often up to 56.4 µM), for the others: cytoprotection (ATP increase), hits mostly activators; AID 1471; PC12 HTT-Q103 induced, cytoprotection, ATP luminescence, 40 h; 0.14% of 230,000 active; further: % of control where 0% means no effect; nearly all actives have a fitted effect of over 45% in size
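PC12 cells with ecdysone-inducible HTT exon 1 Q103-GFP, induced with 100 nM tebufenozide and co-treated with library compounds in a dose series (1536-well, 1500 cells/well). Cytoprotection read as ATP content by ATPlite luminescence.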
HTT aggregate: mutant huntingtin aggregation inhibition. Potency, µM (doses to about 46.1 µM), inactives show at the top dose activity change, negative = inhibition, hits mostly inhibitors. PC12 HttQ103-GFP aggregates, Acumen cytometry, 40 h. 1.1% of 220,000 active; further: on the % scale 0 is the no-effect control and ±100 the full control effect; nearly all actives have a fitted effect of over 60% in size
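Inducible Q103 Huntingtin exon 1–GFP PC12 line, 1500 cells/well in phenol red free DMEM with 5% equine and 5% calf serum. Tebufenozide 100 nM induced expression; compounds titrated; aggregates quantified by cytometry.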
ALDH1A1 block: ALDH1A1 (human) enzyme inhibition | P00352 | Purified ALDH1A1, NADH fluorescence, propionaldehyde substrate | Potency, µM (doses to about 75.3 µM), for inactives: at the highest dose activity, negative = inhibition, actives largely listed as inhibitors | 7.3% of 220,000 active | AID 1030; active means well fitted inhibition curve with a large enough effect, not every such curve was filed as active; inconclusive means small, poorly fitted or top-dose-only effect, or another doubt; inactive means no such curve, though single readings can be large or run the other way;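 further: plate controls were no enzyme wells and a reference inhibitor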
Target sequence (P00352 whole entry, looked up): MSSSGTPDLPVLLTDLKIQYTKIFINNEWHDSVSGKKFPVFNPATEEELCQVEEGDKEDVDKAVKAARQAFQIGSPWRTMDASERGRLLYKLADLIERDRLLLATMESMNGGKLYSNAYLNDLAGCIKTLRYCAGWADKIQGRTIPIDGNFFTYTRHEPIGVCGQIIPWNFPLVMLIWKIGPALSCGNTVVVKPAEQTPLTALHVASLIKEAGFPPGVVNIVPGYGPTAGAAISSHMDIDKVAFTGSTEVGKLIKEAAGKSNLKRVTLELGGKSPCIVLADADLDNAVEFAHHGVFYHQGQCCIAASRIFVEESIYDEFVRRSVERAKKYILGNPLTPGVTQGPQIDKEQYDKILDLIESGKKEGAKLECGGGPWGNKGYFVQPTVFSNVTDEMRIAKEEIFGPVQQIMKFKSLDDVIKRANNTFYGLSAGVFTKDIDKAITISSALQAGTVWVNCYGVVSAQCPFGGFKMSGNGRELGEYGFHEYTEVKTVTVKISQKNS
An asterisk follows results filed as active; ? = inconclusive; nt = no result shown; [ ] = remark or other dose. Unless noted, the call rests on the fitted dose curve; in most records, active means well fitted curve in the direction sought with a large enough effect; inconclusive means small, poorly fitted or top-dose-only effect, or another doubt; inactive means no such curve, though single readings can be large; an effect the other way counts as inactive or inconclusive. Potency means the concentration at half of the fitted maximal effect.

SMILES	HPGD inh	Lamin A splicing	Luc counter	HTT cytoprotect	HTT aggregate	ALDH1A1 block
COc1ccc(CCN2C(=O)/C(=C\c3ccco3)SC2=S)cc1OC	nt	nt	-1.7%	14.1%[10 µM]	-29.4%	?
CC(C)/C=C1\CC/C(=C\c2cccnc2)C1=O	nt	nt	-2.3%	14.2%	16.5%	?
CCC(=O)NC(c1cccs1)c1cc([N+](=O)[O-])c2cccnc2c1O (stereo not given)	-12.0%	?	-4.3%	-89.0%[10 µM]	?	5.3%
Cc1ccc(-c2csc(NC(=O)C3CC(=O)N(Cc4ccco4)C3)n2)cc1 (stereo not given)	nt	?	2.6%	18.3%[10 µM]	-6.8%	?
CCCn1c(C)cc(C(=O)COc2ccc(C)nc2[N+](=O)[O-])c1C	nt	-10.2%	nt	15.3%[10 µM]	17.3%	?
Cc1cc(C)[n+]2n1C(=O)C(c1ccccc1)=C2[O-]	2.9%	6.3%[46 µM]	-0.8%	7.1%[10 µM]	2.5%	-1.4%
CCSc1nnc(NC(=O)C(NC(=O)c2ccc(Cl)cc2)C(C)C)s1 (stereo not given)	-4.0%	?	1.1%	nt	31.6µM*	4.3%
CCCN1C(=O)/C(=C/c2ccco2)SC1=Nc1ccc(OC)cc1	-5.6%	7.9%	6.4%	-23.9%	24.4%	12.6µM*
Cc1nc2ccc(S(=O)(=O)NCC(=O)N(C)Cc3ccco3)cc2s1	5.4%	-0.5%	2.6%	3.4%[10 µM]	-0.8%	-3.8%
O=C(CN1CCN(c2ccccn2)CC1)Nc1ccc(Oc2ccccc2)cc1	5.8%	-9.2%	-6.9%	-3.4%	-2.5%	25.1µM*
O=S(=O)(c1ccc(N=C2NN=C(c3cc(F)ccc3F)CS2)cc1)N1CCOCC1	nt	nt	nt	-16.2%	4.5%	28.2µM*
Cc1cc(C)n(-c2cc(N3CCN(C(=O)c4cccc(F)c4)CC3)ccc2[N+](=O)[O-])n1	-13.4%	?	4.1%	nt	-2.6%	4.47µM*
Clc1ccc(-n2nnc(-c3nccs3)n2)cc1Cl	nt	nt	nt	-15.6%[10 µM]	8.6%[9.22 µM]	25.1µM*
CCN(CCCNC(=O)c1c(C)cc(=O)oc1C)c1cccc(C)c1	-18.3%	-2.6%	3.2%	21.9%[10 µM]	4.6%	10µM*
CC(=O)NC(c1ccccc1)c1cc([N+](=O)[O-])c2cccnc2c1O (stereo not given)	nt	?	4.9%	-42.3%[10 µM]	2.82µM*	?
CCOc1ccc(CC(=O)C2C(=O)CCCC2=O)cc1OCC	-2.0%	0.2%	0.3%	-16.6%	6.7%	?
COc1ccc(S(=O)(=O)N2CCCCC2)cc1NC(=O)c1cc(C)on1	nt	nt	-1.8%	-8.1%	-8.4%	?
CCOC(=O)C1CCCN(C(=O)CN2C(=O)COc3ccc(C(C)(C)C)cc32)C1 (stereo not given)	nt	1.4%	nt	-5.9%	-12.4%	?
COc1ccc(-c2ccc(SC)nn2)cc1	nt	3.0%[46 µM]	4.47µM*	-136.9%	2.8%	11.0%
Cc1ccsc1/C=N/n1c(C2CCCCC2)n[nH]c1=S	12.6µM*	-3.7%	0.0%	-7.5%[10 µM]	6.5%	?
CCN1/C(=C/C(C)=C/c2sc3ccccc3[n+]2CC)Sc2ccccc21	nt	nt	?	-186.3%	1.12µM*	?
O=S1(=O)CCN(Cc2ccc(Cl)c(Cl)c2)CC1	-4.0%	-5.3%	-6.5%	-21.7%	-11.9%	1.6%
COc1ccc(NC(=O)c2cc([N+](=O)[O-])ccc2O)cc1	nt	-8.2%[46 µM]	7.94µM*	-80.2%[10 µM]	-6.4%[9.22 µM]	4.3%
S=C(NCC1CCCO1)N1CCN(Cc2ccccc2)CC1 (stereo not given)	nt	nt	2.3%	17.0%[10 µM]	-3.9%[9.22 µM]	25.1µM*
CCOC(=O)c1ccc(N2C(=O)CC(Sc3nnc(C)s3)C2=O)cc1 (stereo not given)	28.2µM*	7.9%	-3.0%	-36.1%	7.2%	1µM*
SMILES	HPGD inh	Lamin A splicing	Luc counter	HTT cytoprotect	HTT aggregate	ALDH1A1 block
CC1CCN(c2ccc(NC(=S)NC(=O)c3ccco3)cc2)CC1	-25.9%	4.8%	0.4%	-17.9%	-13.9%	?
Cc1c(Cc2ccccc2)sc(NC(=O)C(C)(C)C)c1C(N)=O	nt	nt	1.0%	-7.8%	?	8.91µM*
COc1ccc(Nc2nnc(SCC(=O)c3cc(C)n(CC4CCCO4)c3C)s2)cc1 (stereo not given)	-25.6%	?	-3.3%	-61.6%	-12.9%	6.31µM*
CCCCn1nnnc1SCC(=O)c1cc(Cl)ccc1OC	-25.6%	-1.2%	2.3%	-17.2%	-0.4%	5.01µM*
C[C@@H](C(=O)NCCF)[C@H]1C[C@]1(C)[C@H](NC(=O)OCc1ccccc1)c1ccccc1	-5.2%	nt	-2.7%	-1.2%	nt	?
COC(=O)c1ccccc1NC(=O)CSc1nc(C)cc(C)n1	nt	nt	0.4%	-22.7%	-12.9%	-5.6%
O=C(CN(Cc1ccccc1Cl)C(=O)c1ccc(CN2CCOCC2)o1)NCc1ccccc1	-11.1%	-2.8%	2.0%	-14.6%[10 µM]	2.4%	12.6µM*
c1ccc(-c2nc(-c3ccccn3)no2)cc1	-4.4%	-13.7%	3.16µM*	-71.9%[10 µM]	-6.3%	12.5%
COc1ccc(N/N=C(/N=Nc2nc(C)cc(=O)[nH]2)c2ccccc2)cc1	-14.4%	?	8.91µM*	-81.0%[10 µM]	?	-8.4%
Cc1ccc(-n2c(-c3ccccc3)n[nH]c2=S)cc1	?	-1.4%	5.1%	21.0%[1.9 µM]	-23.3%	31.6µM*
CC(C)c1ccc(S(=O)(=O)c2n[nH]n3c2nc(=O)c2ccccc23)cc1	?	?	-0.8%	5.2%[10 µM]	?	?
O=C(NC12CC3CC(CC(C3)C1)C2)N1CCN(C(=O)C2CCCO2)CC1 (stereo not given)	-3.0%	-11.6%	6.6%	3.5%[10 µM]	-1.6%	3.5%
Cc1nc(Nc2ccc(Cl)c(Cl)c2)sc1C(=O)Nc1ccccc1	-11.9%	?	-1.1%	1.1%[10 µM]	25.1µM*	-5.7%
Cc1noc(C)c1CSCC(=O)N1CCN(c2ccc([N+](=O)[O-])cc2)CC1	-7.3%	?	1.5%	2.0%	0.4%[9.22 µM]	22.4µM*
Cn1nc(C(C)(C)C)cc1C(=O)NNC(=O)c1ccccc1Cl	nt	nt	nt	25.3%[10 µM]	8.5%[9.22 µM]	0.3%
Cc1cccc(NC(=S)NCc2ccc(F)cc2)c1	-29.0%	?	-3.0%	nt	16.3%	?
CCOc1ccccc1Oc1c(C)oc2cc(OC(=O)N3CCOCC3)ccc2c1=O	-12.5%	15.5%	2.6%	-5.9%	18.2%	5.8%
Cc1ccc(N=Nc2c(C)[nH]n(C(N)=S)c2=O)cc1C	-19.0%	?	-1.9%	30.3%[10 µM]	9.0%	?
